# Test results taken from the supplement of paper PMC10105736.
# Unmarked numbers belong to inactive results.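 The calls were made as follows: active = MAPPIT score above the 99th percentile of random reference set scores in the same batch; inactive = at or below it.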
# B1: p38b (protein)
# chain: MSRKMAKFYKLDINRTEWEIPETYQNLQPVGQGAYGQVCKAVVRGTSTKVAIKKLARPFQSAVHAKRTYRELRLLKHMDHENVIGLLDVFHPGQPADSLDQFQQVYMVTHLMDADLNNIIRTQKLSDDHVQFLVYQILRGLKYIHSAGVIHRDLKPSNIAVNEDCELRILDFGLARPAESEMTGYVATRWYRAPEIMLNWMHYNQTADIWSVGCIMAELLTGRTLFPGTDHIHQLNLIMEVLGTPADEFMSRISSESARNYIRSLPVMPRRNFRDIFRGANPLAIDLLEKMLELDADKRITAEQALAHPYMEKYHDPTDEQTAALYDQSFEENELPVEKWREMVFSEVTAFKPTAAFAELLPKEQ
# B2: flw (protein)
# chain: MGDFDLNVDSLIQRLLEMRSCRTGKQVQMTEAEVRGLCLKSREIFLQQPILLELEAPLIICGDIHGQYTDLLRLFEYGGFPPAANYLFLGDYVDRGKQSLETICLLLAYKIKYPENFFLLRGNHECASINRIYGFYDECKRRYNVKLWKTFTDCFNCLPVAAIIDEKIFCCHGGLSPDLQGMEQIRRLMRPTDVPDTGLLCDLLWSDPDKDVQGWGENDRGVSFTFGVDVVSKFLNRHELDLICRAHQVVEDGYEFFARRQLVTLFSAPNYCGEFDNAGGMMTVDDTLMCSFQILKPSEKKAKYLYSGMNSSRPTTPQRSAPMLATNKKK
# B3: Hakai (protein)
# chain: MDTEEVKRGRGRGRGTRARGRGRGRGRGRGKKIDDSSIADAAALAASSCAALEDSPGRLDASEDSVMQELDKDGELETPGALEEPLPHGALGAVAASGNMTPATQQPQVLQQVPPPVMSQTTISLSLARAVDMEADISQLEAPTFTTLSRGPPEPMLRLKWNHKVSLIGEKVLNPMIHCCDQCDKPILVYGRMIPCKHVFCLKCARAEPIKSCPRCTDKVLRVEQSGLGTVFMCTHGGSRYGSSGCRRTYLSQRDLQAHINHRHVAPQPPPLQPQPQLSAMAEQPKMTDLGGVGLGLELHKQRKLSESSVPISVSASIASRPVLSRLPLTGGVGNIGSIGSIPPPGSAAAAQNAIHGGHSTLTLANLTRINNANAQECHQGKASLHHTLKKGTPHQSESVADASYYSSVLASFGSAAGNPGSGPPGGGATAAAQPANPSGSHSAVGPGALIGGSTDAPTGGSSGNWQQSQYYR
# B4: grp (protein)
# chain: MAATLTEAGTGPAATREFVEGWTLAQTLGEGAYGEVKLLINRQTGEAVAMKMVDLKKHPDAANSVRKEVCIQKMLQDKHILRFFGKRSQGSVEYIFLEYAAGGELFDRIEPDVGMPQHEAQRYFTQLLSGLNYLHQRGIAHRDLKPENLLLDEHDNVKISDFGMATMFRCKGKERLLDKRCGTLPYVAPEVLQKAYHAQPADLWSCGVILVTMLAGELPWDQPSTNCTEFTNWRDNDHWQLQTPWSKLDTLAISLLRKLLATSPGTRLTLEKTLDHKWCNMQFADNERSYDLVDSAAALEICSPKAKRQRLQSSAHLSNGLDDSISRNYCSQPMPTMRSDDDFNVRLGSGRSKEDGGDRQTLAQEARLSYSFSQPALLDDLLLATQMNQTQNASQNYFQRLVRRMTRFFVTTRWDDTIKRLVGTIERLGGYTCKFGDDGVVTVSTVDRNKLRLVFKAHIIEMDGKILVDCRLSKGCGLEFKRRFIKIKNALEDIVLKGPTTWPIAIATNSVP
# B5: Trmt112 (protein)
# chain: MKLSTYNFLTSVAIKGVKVGFPLKLTINKKEVVESEFNPTFVERILPKLDWSAVYGAAQVAELTEDIPAVQPENIVENELLLQKLHHLLFEIDVLEGQLECPETGRVFPISDGIPNMLLNEDEV
# B6: SdhB (protein)
# chain: MLATEARQILSRVGSLVARNQMRAISNGTAQLEQQAQPKEAQEPQIKKFEIYRWNPDNAGEKPYMQTYEVDLRECGPMVLDALIKIKNEMDPTLTFRRSCREGICGSCAMNIGGTNTLACISKIDINTSKSLKVYPLPHMYVVRDLVPDMNNFYEQYRNIQPWLQRKNEAGEKKGKAQYLQSVEDRSKLDGLYECILCACCSTSCPSYWWNAEKYLGPAVLMQAYRWIIDSRDENSAERLNKLKDPFSVYRCHTIMNCTRTCPKGLNPGRAIAEIKKLLSGLASKPAPKLETAALHK
# B7: porin (protein)
# chain: MAPPSYSDLGKQARDIFSKGYNFGLWKLDLKTKTSSGIEFNTAGHSNQESGKVFGSLETKYKVKDYGLTLTEKWNTDNTLFTEVAVQDQLLEGLKLSLEGNFAPQSGNKNGKFKVAYGHENVKADSDVNIDLKGPLINASAVLGYQGWLAGYQTAFDTQQSKLTTNNFALGYTTKDFVLHTAVNDGQEFSGSIFQRTSDKLDVGVQLSWASGTSNTKFAIGAKYQLDDDASVRAKVNNASQVGLGYQQKLRDGVTLTLSTLVDGKNFNAGGHKIGVGLELEA
# B8: Hsp23 (protein)
# chain: MANIPLLLSLADDLGRMSMVPFYEPYYCQRQRNPYLALVGPMEQQLRQLEKQVGASSGSSGAVSKIGKDGFQVCMDVSHFKPSELVVKVQDNSVLVEGNHEEREDDHGFITRHFVRRYALPPGYEADKVASTLSSDGVLTIKVPKPPAIEDKGNERIVQIQQVGPAHLNVKENPKEAVEQDNGNDK
# Key:
# Assay in all cases: MAPPIT interaction score (arbitrary units); higher = stronger binary interaction signal, active = hit call of the paper
# MAPk-Ak2 = conditions: MAPPIT configuration: N-N; pair source set: Curagen_high_conf
# MYPT-75D = conditions: pair source set: Lit-BM-16
# Mbs = conditions: MAPPIT configuration: N-N; pair source set: Lit-BM-16
# Nop17l = conditions: MAPPIT configuration: N-N; pair source set: Lit-BM-16
# Tm1 = conditions: MAPPIT configuration: N-C; pair source set: Lit-BM-16
# Zasp66 = conditions: pair source set: Lit-BM-16
# elm = conditions: MAPPIT configuration: N-N; pair source set: Lit-BS-16
# MagR = conditions: MAPPIT configuration: N-N; pair source set: Lit-BS-16
# Polr1B = conditions: MAPPIT configuration: N-N; pair source set: DPIM
# pav = conditions: MAPPIT configuration: N-N; pair source set: DPIM
# MED15 = conditions: MAPPIT configuration: N-N; pair source set: Finley_Y2H
# MED8 = target: MED8
# MESK2 = conditions: MAPPIT configuration: N-N; pair source set: DPIM
# Mkk4 = conditions: MAPPIT configuration: N-N; pair source set: DPIM
# Orai = conditions: MAPPIT configuration: N-N; pair source set: DPIM
# Mettl14 = conditions: MAPPIT configuration: N-N; pair source set: DPIM
# Rnmt = conditions: MAPPIT configuration: N-N; pair source set: DPIM
# 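Also: HEK293T cells with Epo stimulation, STAT-responsive firefly luciferase reporter, fold induction versus unstimulated cells divided by the larger fold induction of two negative controls lacking either bait or prey.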
binder,measurement,setting,value
B1,MAPPIT interaction score,MAPk-Ak2,1.93
B2,MAPPIT interaction score,MYPT-75D; MAPPIT configuration: N-C,0.517
same,MAPPIT interaction score,MYPT-75D; MAPPIT configuration: N-N,-0.255
same,MAPPIT interaction score,Mbs,-0.0767
same,MAPPIT interaction score,Nop17l,-0.464
same,MAPPIT interaction score,Tm1,1.19
same,MAPPIT interaction score,Zasp66; MAPPIT configuration: N-C,0.478
same,MAPPIT interaction score,Zasp66; MAPPIT configuration: N-N,0.558
same,MAPPIT interaction score,elm,-0.48
B3,MAPPIT interaction score,MagR,2.01
same,MAPPIT interaction score,Polr1B,0.0868
same,MAPPIT interaction score,pav,0.0448
B4,MAPPIT interaction score,MED15,2.02
B5,MAPPIT interaction score,"MED8; MAPPIT configuration: N-C, pair source set: screen_4",0.923
same,MAPPIT interaction score,"MED8; MAPPIT configuration: N-N, pair source set: Finley_Y2H",1.99
B6,MAPPIT interaction score,MESK2,0.135
B7,MAPPIT interaction score,Mkk4,1.64
same,MAPPIT interaction score,Orai,1.31
B8,MAPPIT interaction score,Mettl14,1.35
same,MAPPIT interaction score,Rnmt,1.27
